From PubChem BioAssay (EPA / NIEHS)
Inconclusive results are not listed. Active and inactive are the calls of the source. The calls were made as follows, unless noted: active = hit-call score of the fitted dose curve at least 0.9, where 1 is the maximum; inactive = score below 0.9.

What was measured:
[1] = target: Retinoic acid receptor RXR-alpha (Homo sapiens) (UniProt P19793); test: ATG_RXRa_TRANS: Attagene TRANS-FACTORIAL HepG2 Assay for human Retinoid X Receptor alpha (RXRa) (AID 2283012; active = hit-call score of the fitted dose curve at least 0.9, where 1 is the maximum)
Outline: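 Transient transfection of human HepG2 with multiple GAL4-UAS reporter constructs; 24 h compound exposure; total RNA isolated, reverse-transcribed, PCR-amplified, 6-FAM labelled, HpaI-cut, resolved by capillary electrophoresis. Positive-direction fit versus DMSO.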

[2] = target: human Thyroid Receptor alpha (THRa1), THRA (gene 7067) (UniProt P10827); test: ATG_THRa1_TRANS: Attagene TRANS-FACTORIAL HepG2 Assay for human Thyroid Receptor alpha (THRa1) (AID 2283014; active = hit-call score of the fitted dose curve at least 0.9, where 1 is the maximum)
Outline: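 First, HepG2 cells receive multiple GAL4-UAS reporter units and the chimeric receptor. They are then dosed for 24 h, after which RNA is reverse-transcribed, amplified, labelled, HpaI-cut and sized by capillary electrophoresis; gain relative to DMSO is scored.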

[3] = target: human Vitamin D Receptor (VDR), VDR (gene 7421) (UniProt P11473); test: ATG_VDR_TRANS: Attagene TRANS-FACTORIAL HepG2 Assay for human Vitamin D Receptor (VDR) (AID 2283022; active = hit-call score of the fitted dose curve at least 0.9, where 1 is the maximum)
Outline: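 Fluorescence of labelled reporter cDNA fragments, resolved by capillary electrophoresis, gives mRNA induction after 24 h treatment of HepG2 cells carrying transfected Gal4-fusion reporter units. Activity is fitted in the positive direction with DMSO as baseline.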

[4] = read-out: E-selectin (Homo sapiens) (UniProt P16581); test: BSK_3C_Eselectin: BioMAP Diversity Plus: 3C Assay for Eselectin Biomarker Activity (AID 2283015); conditions: primary human endothelial cells (HUVEC); actives raise or lower the signal
Outline: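 Human vascular endothelium from umbilical vein is exposed to test chemicals for 24 h. E-selectin levels are read by ELISA and compared with DMSO controls.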

[5] = read-out: Interleukin-1 alpha (IL1a), IL1A (gene 3552); test: BSK_BE3C_IL1a: BioMAP Diversity Plus: BE3C Assay for Interleukin-1 alpha (IL1a) Biomarker Activity (AID 2283016); conditions: primary human bronchial epithelial cells; actives raise or lower the signal
Outline: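 BE3C primary human bronchial epithelium; cpd 24 h; IL-1a by ELISA; bidirectional fit vs DMSO; parallel SRB (0.1% SRB, 10% TCA fix, 560 nm) for cytotoxicity.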

[6] = read-out: Monocyte Chemoattractant Protein-1 (MCP1), CCL2 (gene 6347); test: BSK_3C_MCP1: BioMAP Diversity Plus: 3C Assay for Monocyte Chemoattractant Protein-1 (MCP1) Biomarker Activity (AID 2283017); conditions: primary human endothelial cells (HUVEC); actives raise or lower the signal
Outline: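 Endothelial cells from human umbilical vein are dosed with chemical, cultured 24 h, then assayed for MCP-1 by ELISA; both increases and decreases are modelled against DMSO controls.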

[7] = read-out: Monocyte Chemoattractant Protein-1 (MCP1), CCL2 (gene 6347); test: BSK_4H_MCP1: BioMAP Diversity Plus: 4H Assay for Monocyte Chemoattractant Protein-1 (MCP1) Biomarker Activity (AID 2283018); conditions: primary human endothelial cells (HUVEC); actives raise or lower the signal
Outline: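 ELISA read-out of MCP-1 from human vascular endothelial primary cells taken at 24 hours after compound exposure. Activity was fitted in both directions relative to DMSO, which served as negative control.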

[8] = read-out: Interleukin-8 (IL8), CXCL8 (gene 3576); test: BSK_3C_IL8: BioMAP Diversity Plus: 3C Assay for Interleukin-8 (IL8) Biomarker Activity (AID 2283020); conditions: primary human endothelial cells (HUVEC); actives raise or lower the signal
Outline: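 ELISA read-out of IL-8 from human umbilical vein endothelium, measured 24 h after chemical dosing. Activity is expressed relative to DMSO negative control, with both increases and decreases fitted.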

[9] = read-out: Monokine induced gamma interferon (MIG), CXCL9 (gene 4283); test: BSK_3C_MIG: BioMAP Diversity Plus: 3C Assay for Monokine induced gamma interferon (MIG) Biomarker Activity (AID 2283021); conditions: primary human endothelial cells (HUVEC); actives raise or lower the signal;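 as to AC50: MIG protein level measured by immunoassay in the treated endothelial cultures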
Outline: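 Read-out is ELISA detection of MIG on human umbilical vein endothelial cells, taken 24 h after dosing. Gain or loss of signal was scored relative to DMSO controls using bidirectional curve fitting.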

[10] = BSK_3C_SRB: Viability Assessment in the BioMAP Diversity Plus: 3C Assay (AID 2283023); conditions: primary human endothelial cells (HUVEC);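 also: fitted both ways against DMSO so a hit may be signal rise or drop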
Outline: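 Cells were dosed with chemical, cultured 24 h, fixed with 10% TCA, stained with 0.1% SRB and read at 560 nm. Human umbilical vein endothelium was used; DMSO served as negative control and baseline.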

[11] = BSK_3C_Vis: BioMAP Diversity Plus: 3C Assay for Morphology Visualization (AID 2283025); conditions: primary human endothelial cells (HUVEC);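 also: fitted both ways so gain or loss versus DMSO counts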;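 as to AC50: light microscopy image of cell morphology used as background control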
Outline: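 Chemicals were added to primary human umbilical vein endothelium, cells were incubated 24 h, and morphology was then visualized by light microscopy. Gain or loss of signal was fitted bidirectionally relative to DMSO.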

[12] = read-out: Pselectin, SELP (gene 6403); test: BSK_4H_Pselectin: BioMAP Diversity Plus: 4H Assay for Pselectin Biomarker Activity (AID 2283026); conditions: primary human endothelial cells (HUVEC); actives raise or lower the signal
Outline: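 ELISA read-out of P-selectin on human umbilical vein endothelium after 24 h of dosing. Values derive from bidirectional fitting relative to DMSO. Parallel SRB protein staining flagged overt cytotoxicity.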

[13] = BSK_4H_SRB: Viability Assessment in the BioMAP Diversity Plus: 4H Assay (AID 2283027); conditions: primary human endothelial cells (HUVEC);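 also: cells exposed to compound for 24 h before staining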;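 as to AC50: curves fitted both ways versus DMSO so AC50 may be loss or gain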
Outline: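 Human umbilical vein endothelial cells, 24 h after chemical dosing; total protein measured by 0.1% sulforhodamine B staining after 10% TCA fixation, read at 560 nm. Bidirectional fitting against DMSO.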

[14] = BSK_BE3C_SRB: Viability Assessment in the BioMAP Diversity Plus: BE3C Assay (AID 2283028); conditions: primary human bronchial epithelial cells;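 as to AC50: fitted both ways so AC50 may mark signal gain or loss versus DMSO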
Outline: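 Overt cytotoxicity was assessed as total protein in confluent human primary bronchial epithelial cultures 24 h after chemical addition, using 0.1% sulforhodamine B staining read at 560 nm.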

[15] = read-out: Thrombomodulin, THBD (gene 7056); test: BSK_3C_Thrombomodulin: BioMAP Diversity Plus: 3C Assay for Thrombomodulin Biomarker Activity (AID 2283029); conditions: primary human endothelial cells (HUVEC); actives raise or lower the signal
Outline: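 Read-out is ELISA of thrombomodulin on human umbilical vein endothelium 24 h after chemical dosing. Gain or loss of signal is scored relative to DMSO. Overt cytotoxicity is checked in parallel cultures by sulforhodamine B staining.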

[16] = read-out: Urokinase-type plasminogen activator receptor (uPAR), PLAUR (gene 5329); test: BSK_4H_uPAR: BioMAP Diversity Plus: 4H Assay for Urokinase-type plasminogen activator receptor (uPAR) Biomarker Activity (AID 2283030); conditions: primary human endothelial cells (HUVEC); actives raise or lower the signal
Outline: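 Chemicals are dosed onto human vascular endothelial primary cells (umbilical vein). After 24 h, uPAR is read by ELISA. Gain or loss of signal is fitted relative to DMSO.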

[17] = read-out: Human Leukocyte Antigen - DR isotype (HLADR), HLA-DRA (gene 3122); test: BSK_3C_HLADR: BioMAP Diversity Plus: 3C Assay for Human Leukocyte Antigen - DR isotype (HLADR) Biomarker Activity (AID 2283019); conditions: primary human endothelial cells (HUVEC); actives raise or lower the signal
Outline: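 Endothelial cells from human umbilical vein are treated with test chemical; after 24 h, HLA-DR levels are measured by ELISA. Data are fitted in both directions using DMSO as the baseline.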

[18] = read-out: Matrix Metallopeptidase 1 (MMP1), MMP1 (gene 4312); test: BSK_BE3C_MMP1: BioMAP Diversity Plus: BE3C Assay for Matrix Metallopeptidase 1 (MMP1) Biomarker Activity (AID 2283024); conditions: primary human bronchial epithelial cells; actives raise or lower the signal
Outline: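 Human bronchial epithelial cells (BE3C system) exposed to compound for 24 h; MMP1 then quantified by ELISA. Activity was fitted in both directions relative to DMSO.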

[19] = target: human Retinoid X Receptor beta (RXRb), RXRB (gene 6257) (UniProt P28702); test: ATG_RXRb_TRANS: Attagene TRANS-FACTORIAL HepG2 Assay for human Retinoid X Receptor beta (RXRb) (AID 2283013; active = hit-call score of the fitted dose curve at least 0.9, where 1 is the maximum)
Outline: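 Transfect HepG2 with GAL4-UAS multi-reporter constructs (chimeric NR-Gal4, TRANS format); dose compound 24 h; isolate RNA, RT-PCR, FAM primer extension, HpaI digest; quantify by capillary electrophoresis; positive direction vs DMSO.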

Measured: AC50

human Thyroid Receptor alpha (THRa1), THRA (gene 7067), sequence (P10827 whole entry, looked up, the tested form may be a part): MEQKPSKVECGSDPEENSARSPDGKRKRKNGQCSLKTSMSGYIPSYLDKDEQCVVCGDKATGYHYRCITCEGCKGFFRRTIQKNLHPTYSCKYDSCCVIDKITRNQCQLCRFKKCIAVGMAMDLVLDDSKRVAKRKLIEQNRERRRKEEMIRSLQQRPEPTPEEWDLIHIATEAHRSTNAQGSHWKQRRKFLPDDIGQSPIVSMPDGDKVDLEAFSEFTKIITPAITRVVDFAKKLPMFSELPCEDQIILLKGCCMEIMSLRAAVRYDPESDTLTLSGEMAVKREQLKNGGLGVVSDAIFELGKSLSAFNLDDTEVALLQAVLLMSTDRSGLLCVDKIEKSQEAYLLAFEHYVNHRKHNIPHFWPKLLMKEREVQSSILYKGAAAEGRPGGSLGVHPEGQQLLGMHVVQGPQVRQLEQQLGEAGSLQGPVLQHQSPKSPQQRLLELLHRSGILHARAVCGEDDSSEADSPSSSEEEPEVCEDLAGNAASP
human Retinoid X Receptor beta (RXRb), RXRB (gene 6257), sequence (P28702 whole entry, looked up, the tested form may be a part): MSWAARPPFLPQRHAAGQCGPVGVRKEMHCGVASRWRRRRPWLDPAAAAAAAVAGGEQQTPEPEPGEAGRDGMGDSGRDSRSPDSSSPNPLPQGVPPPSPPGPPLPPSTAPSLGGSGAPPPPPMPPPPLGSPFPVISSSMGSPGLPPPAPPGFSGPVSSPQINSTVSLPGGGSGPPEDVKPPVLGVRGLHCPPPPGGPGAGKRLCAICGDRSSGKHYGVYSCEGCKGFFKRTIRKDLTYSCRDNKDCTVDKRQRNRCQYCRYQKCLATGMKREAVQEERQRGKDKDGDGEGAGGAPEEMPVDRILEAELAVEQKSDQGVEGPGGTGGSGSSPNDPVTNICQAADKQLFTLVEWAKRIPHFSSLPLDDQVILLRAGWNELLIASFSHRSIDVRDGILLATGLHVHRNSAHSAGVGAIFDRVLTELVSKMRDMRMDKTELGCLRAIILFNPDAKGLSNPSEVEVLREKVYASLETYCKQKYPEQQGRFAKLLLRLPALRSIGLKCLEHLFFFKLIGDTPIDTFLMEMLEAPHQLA
E-selectin (Homo sapiens), sequence (P16581 whole entry, looked up): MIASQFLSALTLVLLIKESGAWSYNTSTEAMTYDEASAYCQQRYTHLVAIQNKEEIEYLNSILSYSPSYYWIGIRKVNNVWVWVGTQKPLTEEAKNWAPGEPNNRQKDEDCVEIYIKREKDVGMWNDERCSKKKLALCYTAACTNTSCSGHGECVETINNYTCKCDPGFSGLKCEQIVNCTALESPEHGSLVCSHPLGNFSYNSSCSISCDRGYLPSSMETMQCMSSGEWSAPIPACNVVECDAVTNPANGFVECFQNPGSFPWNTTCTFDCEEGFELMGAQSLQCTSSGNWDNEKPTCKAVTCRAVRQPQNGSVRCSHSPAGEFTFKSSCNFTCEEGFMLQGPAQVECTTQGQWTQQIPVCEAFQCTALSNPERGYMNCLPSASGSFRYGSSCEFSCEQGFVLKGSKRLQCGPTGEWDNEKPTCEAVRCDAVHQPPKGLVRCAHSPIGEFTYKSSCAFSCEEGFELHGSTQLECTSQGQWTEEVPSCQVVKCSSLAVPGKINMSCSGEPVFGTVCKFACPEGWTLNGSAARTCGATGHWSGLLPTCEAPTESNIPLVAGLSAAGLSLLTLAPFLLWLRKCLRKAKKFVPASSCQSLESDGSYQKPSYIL
Retinoic acid receptor RXR-alpha (Homo sapiens), sequence (P19793 whole entry, looked up, the tested form may be a part): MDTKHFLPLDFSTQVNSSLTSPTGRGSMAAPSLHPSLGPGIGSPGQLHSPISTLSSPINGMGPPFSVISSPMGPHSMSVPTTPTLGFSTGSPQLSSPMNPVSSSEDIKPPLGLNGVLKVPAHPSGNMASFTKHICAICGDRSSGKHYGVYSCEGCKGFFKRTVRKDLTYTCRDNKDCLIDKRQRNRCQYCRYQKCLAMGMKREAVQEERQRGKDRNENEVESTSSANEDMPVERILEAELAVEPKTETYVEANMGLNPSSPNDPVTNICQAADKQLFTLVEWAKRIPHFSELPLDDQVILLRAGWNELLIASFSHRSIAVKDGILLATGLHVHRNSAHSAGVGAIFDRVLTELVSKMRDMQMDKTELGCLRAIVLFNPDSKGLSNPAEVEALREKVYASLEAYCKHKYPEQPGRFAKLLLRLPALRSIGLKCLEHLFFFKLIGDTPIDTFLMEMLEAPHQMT
human Vitamin D Receptor (VDR), VDR (gene 7421), sequence (P11473 whole entry, looked up, the tested form may be a part): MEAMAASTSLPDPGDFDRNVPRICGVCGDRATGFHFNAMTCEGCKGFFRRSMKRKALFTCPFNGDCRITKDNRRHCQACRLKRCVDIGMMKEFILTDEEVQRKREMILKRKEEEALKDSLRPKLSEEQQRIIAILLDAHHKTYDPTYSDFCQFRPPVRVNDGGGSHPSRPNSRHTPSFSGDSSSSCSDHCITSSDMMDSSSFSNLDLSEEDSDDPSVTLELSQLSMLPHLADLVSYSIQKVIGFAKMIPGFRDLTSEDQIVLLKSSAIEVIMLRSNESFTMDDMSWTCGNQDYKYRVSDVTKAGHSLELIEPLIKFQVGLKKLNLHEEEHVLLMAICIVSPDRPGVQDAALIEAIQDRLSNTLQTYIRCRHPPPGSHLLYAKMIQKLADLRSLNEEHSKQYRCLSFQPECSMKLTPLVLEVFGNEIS

c1ccc(N=NNc2ccccc2)cc1
active: [2] 134 µM
inactive: [1] | [3]

CCC(=O)c1ccccc1
inactive: [1] | [2] | [3]

COP(=S)(OC)Oc1ccc(S(=O)(=O)N(C)C)cc1
inactive: [1] | [2] | [4] | [5] | [6] | [7] | [8] | [9] | [3] | [10] | [11] | [12] | [13] | [14] | [15] | [16]

NC(=S)Nc1ccccc1
inactive: [1] | [4] | [5] | [6] | [7] | [17] | [8] | [9] | [3] | [10] | [18] | [11] | [12] | [13] | [14] | [15] | [16]

CC1(C)Cc2cccc(O)c2O1
inactive: [1] | [19] | [4] | [5] | [6] | [7] | [8] | [9] | [10] | [11] | [12] | [13] | [14] | [15] | [16]

CCC1(c2ccc(N)cc2)CCC(=O)NC1=O (configuration not stated)
inactive: [1] | [2] | [3]

O=[N+]([O-])c1ccc(O)c([N+](=O)[O-])c1
inactive: [1] | [2] | [4] | [5] | [6] | [7] | [8] | [9] | [10] | [11] | [12] | [13] | [14] | [15] | [16]

C(=NC1CCCCC1)=NC1CCCCC1
inactive: [1] | [2] | [3] | [15]
active: [4] 20 µM | [5] 20 µM | [7] 3.82 µM | [17] 10.2 µM | [8] 20 µM | [9] 28.7 µM | [10] 8.96 µM | [11] 37.3 µM | [12] 5.42 µM | [13] 5.35 µM | [14] 33.4 µM | [16] 8.81 µM

Oc1cccc2cccnc12
active: [4] 20 µM | [5] 5.35 µM | [18] 2.73 µM | [12] 5.54 µM | [14] 4.3 µM
inactive: [1] | [2] | [6] | [7] | [8] | [9] | [3] | [10] | [11] | [13] | [15] | [16]

CC(=O)OC(c1ccccc1)C(Cl)(Cl)Cl (configuration not stated)
inactive: [1] | [2] | [4] | [5] | [6] | [7] | [17] | [8] | [9] | [10] | [18] | [12] | [13] | [14] | [15] | [16]

O=C(O)Cc1ccccc1
inactive: [1] | [19] | [3]

C[C@H]1O[C@@H](O[C@H]2[C@@H](O)C[C@H](O[C@H]3[C@@H](O)C[C@H](O[C@H]4CC[C@@]5(C)[C@H](CC[C@@H]6[C@@H]5CC[C@]5(C)[C@@H](C7=CC(=O)OC7)CC[C@]65O)C4)O[C@@H]3C)O[C@@H]2C)C[C@H](O)[C@@H]1O
inactive: [1] | [2] | [3]

O=S(=O)(c1ccc(Cl)cc1)c1ccc(Cl)cc1
inactive: [1] | [2] | [4] | [5] | [6] | [7] | [8] | [9] | [3] | [10] | [11] | [12] | [13] | [14] | [15] | [16]

COC[C@H](C)N(C(=O)CCl)c1c(C)csc1C
inactive: [1] | [4] | [5] | [6] | [7] | [8] | [9] | [10] | [11] | [12] | [13] | [14] | [15] | [16]

CC1(C)CCC(Cc2ccc(Cl)cc2)C1(O)Cn1cncn1 (configuration not stated)
inactive: [1] | [2] | [3]

CCSC(C)CC1CC(=O)C(C(CC)=NOC/C=C/Cl)=C(O)C1 (configuration not stated)
inactive: [1] | [2] | [4] | [5] | [6] | [7] | [17] | [8] | [9] | [10] | [11] | [12] | [13] | [14] | [15] | [16]

Cc1ccc(N)cc1Cl
inactive: [1] | [2] | [3]

O=C/C=C/c1ccccc1
inactive: [1] | [19] | [3]
